# The entries come from a sample that favours hits as a whole. The hit rate among all sequences tested is not known here.
# Tested on: T1, Caupolican (Caup) homeodomain DNA-binding domain
# T1 sequence: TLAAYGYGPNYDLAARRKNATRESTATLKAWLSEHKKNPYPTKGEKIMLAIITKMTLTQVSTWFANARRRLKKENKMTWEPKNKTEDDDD
# Assay: PBM E-score (8-mer, recovered from the published 9-mer minima) (E-score (dimensionless, -0.5 to 0.5)); Drosophila protein; higher = stronger relative binding preference, active = 0.31 or more
# Procedure: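 Protein binding microarray (PBM): in vitro transcribed/translated Caupolican (Caup) homeodomain DNA-binding domain (residues 214-303) applied at 100 nM to a universal 8-mer PBM array (Agilent AMADID 015681). The 8-mer enrichment score (E-score, range -0.5 to 0.5) was computed, and each 9-mer score is the minimum E-score of its two constituent 8-mers. The E-score is the same for a 9-mer and its reverse complement; 0.31 is the stated binding threshold.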
row,Sequence,PBM E-score
1,GACATGTA,0.477 (active)
2,GACATATA,0.305 (inactive)
3,GTTCATGA,0.115 (inactive)
4,ATAGTTCC,-0.029 (inactive)
5,CCAGTGGA,-0.117 (inactive)
6,ATGCAATA,0.197 (inactive)
7,CAAGTATC,0.148 (inactive)
8,ACAAGGTC,0.298 (inactive)
9,CGCTAGAA,-0.14 (inactive)
10,GGGTAACA,0.216 (inactive)
11,AAGCGCGA,-0.033 (inactive)
12,TGCATGCA,0.0646 (inactive)
13,CTGTACAG,0.164 (inactive)
14,CATGCTGG,0.0451 (inactive)
15,CTGTCCGC,-0.11 (inactive)
16,AACATTGT,≥ 0.347 (active)
17,CGTAAAAC,-0.0282 (inactive)
18,TCTGTCAA,0.157 (inactive)
19,ATTGCGAC,0.0529 (inactive)
20,AAGGTCTC,-0.0943 (inactive)
21,GATTTTAC,0.156 (inactive)
22,CATTTACA,0.239 (inactive)
23,AGTGTATC,0.186 (inactive)
24,CCATGTCG,0.362 (active)
25,CATGACGC,0.032 (inactive)

row,Sequence,PBM E-score
1,ACCGTGGA,-0.107 (inactive)
2,CTGTTTTA,0.107 (inactive)
3,TCATTAAA,0.143 (inactive)
4,CTGTAAAG,0.0792 (inactive)
5,AAGACTGC,-0.0769 (inactive)
6,ATTAACTC,0.0863 (inactive)
7,CTTTACAC,0.289 (inactive)
8,AATGTCTC,0.112 (inactive)
9,TAGTTACA,0.311 (active)
10,CACGTGAA,0.00852 (inactive)
11,ACTAGAGC,-0.0268 (inactive)
12,CAGCCGCA,-0.26 (inactive)
13,ATGTCGCC,0.208 (inactive)
14,AAGTACAC,0.288 (inactive)
15,AGGAGTAT,0.00187 (inactive)
16,CGCCCCTA,-0.159 (inactive)
17,AGGAGTTG,0.0303 (inactive)
18,GATTACTA,0.184 (inactive)
19,AACAACCA,≥ 0.324 (active)
20,CGGGAGCA,-0.149 (inactive)
21,CCCCTTGA,-0.156 (inactive)
22,ATGAGCTC,-0.0796 (inactive)
23,AATGGATA,0.0292 (inactive)
24,CGTTGTAA,0.261 (inactive)
25,CTCCGGAA,-0.126 (inactive)

row,Sequence,PBM E-score
1,CACTGCTA,0.075 (inactive)
2,AGCACACG,0.042 (inactive)
3,GATGTCAA,0.332 (active)
4,ACGTTGTA,0.291 (inactive)
5,ACAACACC,0.301 (inactive)
6,CACACCGG,-0.087 (inactive)
7,CCATCCCC,-0.241 (inactive)
8,TCTTGGCA,-0.0494 (inactive)
9,ATATGACC,0.021 (inactive)
10,AGCGCGGC,-0.184 (inactive)
11,AATTAACC,0.0386 (inactive)
12,CATGTTAC,0.42 (active)
13,CCCGTGTA,0.25 (inactive)
14,AGTACAAA,0.26 (inactive)
15,CCGCAGAA,-0.0611 (inactive)
16,AGATGCTG,-0.00229 (inactive)
17,AGTACACT,0.181 (inactive)
18,GATGTATA,0.295 (inactive)
19,GCGGGTAA,-0.02 (inactive)
20,ACCGCACA,-0.00685 (inactive)
21,GTGTCAAC,0.272 (inactive)
22,CTGTTAAC,0.117 (inactive)
23,CGCTTGTA,0.313 (active)
24,AATGTAGG,0.116 (inactive)
25,CCGTGTGA,0.0813 (inactive)

row,Sequence,PBM E-score
1,CCACATGC,0.0879 (inactive)
2,ATACAAGA,0.322 (active)
3,CCCATAAC,0.0433 (inactive)
4,CTGTATCC,0.2 (inactive)
5,TGCGATAA,0.101 (inactive)
6,CAAACATA,0.292 (inactive)
7,CACGACCA,0.098 (inactive)
8,TCAGTACA,0.313 (active)
9,GAAGTCAA,-0.0438 (inactive)
10,ACTGTAAG,0.147 (inactive)
11,CGGAGTAG,-0.0319 (inactive)
12,ATTGCCAG,-0.0611 (inactive)
13,CATGTACC,0.416 (active)
14,CATTCCAC,-0.0122 (inactive)
15,AACTATCT,0.0956 (inactive)
16,AAGAGTGC,0.0487 (inactive)
17,CACCAGGC,-0.132 (inactive)
18,AGCACGCC,-0.187 (inactive)
19,ACATCAAG,0.227 (inactive)
20,AACATGAC,0.42 (active)
21,AATTAACT,0.117 (inactive)
22,AAGGGTTC,-0.134 (inactive)
23,CATGTTAG,0.408 (active)
24,ACAGGTAT,0.203 (inactive)
25,TGACTGAA,-0.0626 (inactive)

row,Sequence,PBM E-score
1,GCTGTGGA,-0.0809 (inactive)
2,CAACATGA,0.344 (active)
3,CCGACAAC,0.198 (inactive)
4,ACATGCCT,0.254 (inactive)
5,ACGATGTA,0.36 (active)
6,CGCATGTA,0.352 (active)
7,AACGCTGG,-0.0926 (inactive)
8,AAATCACA,0.108 (inactive)
9,AGTTGGTG,-0.0391 (inactive)
10,GGACATGA,0.304 (inactive)
11,GACATGGC,0.314 (active)
12,TCATCGCA,0.065 (inactive)
13,ACAGCGAG,-0.0026 (inactive)
14,TACACGTA,0.361 (active)
15,ATATGCAA,0.123 (inactive)
16,GCCATGTA,0.346 (active)
17,TAGTTTAA,0.218 (inactive)
18,GAACAGTA,0.173 (inactive)
19,ACACGGTC,0.219 (inactive)
20,GCGATCGA,0.0192 (inactive)
21,GAATGTTA,0.234 (inactive)
22,CTCGACTC,-0.0783 (inactive)
23,AGCTCATC,-0.167 (inactive)
24,CGTGAACA,0.206 (inactive)
25,ATGTACCA,0.36 (active)

row,Sequence,PBM E-score
1,AGCAGTCG,-0.15 (inactive)
2,ATAGATAT,0.169 (inactive)
3,AGTGACAA,0.255 (inactive)
4,GTTAAAGA,0.0986 (inactive)
5,AAGTTATA,0.163 (inactive)
6,ACGTGTAT,0.353 (active)
7,ATGCGAAA,0.0128 (inactive)
8,CATGTGCA,0.119 (inactive)
9,AATTAAAA,0.0931 (inactive)
10,ACCATGTA,≥ 0.422 (active)
11,AACAACAC,0.392 (active)
12,GAGTGCAA,0.065 (inactive)
13,AACAAGAC,0.335 (active)
14,ACCGACTA,0.0195 (inactive)
15,TCTTGTAA,0.371 (active)
16,GCCGTCCC,-0.25 (inactive)
17,AGGCAAGC,-0.0636 (inactive)
18,GACTAGGC,-0.0927 (inactive)
19,AGATTGGC,-0.0959 (inactive)
20,CCACATGA,0.124 (inactive)

# Source: the supplement of paper PMC3724861
